Screening results from PubChem BioAssay.
A selection: hits, their analogues and other compounds. The true share with any hit is near 21%.
SARS PLP yeast: qHTS of Yeast-based Assay for SARS-CoV PLP; S. cerevisiae expressing SARS-CoV PLpro, growth rescue; Potency, µM (titrated, usually from 32.9 µM), without a hit: at the highest dose activity, positive = growth rescue, actives largely listed as activators; 330,000 compounds, 0.19% hits; further: potency means the concentration at half of the fitted maximal effect; 0% is about no effect; nearly all actives have a fitted effect of over 55% in size
Pf growth 96h: Primary qHTS for delayed death inhibitors of the malarial parasite plastid, 96 hour incubation; P. falciparum luciferase reporter growth, 96 h; Potency, µM (doses to about 28.7 µM), without a hit: top-dose activity change, negative = inhibition, most hits filed as inhibitors; 320,000 compounds, 6.9% hits; AID 504834, 2011; active means well fitted inhibition curve with a large enough effect; inconclusive means small, poorly fitted or top-dose-only effect, or another doubt; inactive means no such curve, though single readings can be large or run the other way; further: potency means the concentration at half of the fitted maximal effect; on the % scale 0 is the no-effect control and ±100 the full control effect
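96 h incubation, 37 C, 5% CO2, of luciferase-reporter P. falciparum-infected RBCs (2% hematocrit, 0.05% parasitemia final) with test compounds; endpoint luminescence.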
Shiga toxin inh: A qHTS for Small Molecule Inhibitors of Shiga Toxin. Vero cells, Shiga toxin protein synthesis inhibition reporter. inhibition, % at 38.7 µM. 290,000 compounds, 9.2% hits. AID 2315, 2010; in the data active means inhibition mostly above about 28%, no sharp cut-off; inactive means mostly below about 43%; further: 0% is about no effect
NS1 inh: qHTS Assay for Inhibitors of Influenza NS1 Protein Function. 270,000 compounds, 0.4% hits. AID 2326, 2010. Potency, µM (series often up to 46.1 µM), for the others: at the highest dose activity, positive = more growth; further: potency means the concentration at half of the fitted maximal effect; actives are rising curves; nearly all actives have a fitted effect of over 50% in size
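A cell-based growth assay was used: compounds that relieve NS1-induced slow growth of budding yeast raise OD600. Assay medium was yeast nitrogen base with ammonium sulphate and -URA supplement, pH 6.0, with 2% galactose.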
Pf growth 48h: Primary qHTS for delayed death inhibitors of the malarial parasite plastid, 48 hour incubation. P. falciparum luciferase growth in erythrocytes, 48 h. Potency, µM (doses to about 28.7 µM), without a hit: at the top dose activity change, negative = inhibition, most hits filed as inhibitors. 310,000 compounds, 5.9% hits; active means well fitted inhibition curve with a large enough effect; inconclusive means small, poorly fitted or top-dose-only effect, or another doubt; inactive means no such curve, though single readings can be large or run the other way; further: potency means the concentration at half of the fitted maximal effect; on the % scale 0 is the no-effect control and ±100 the full control effect
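Firefly luciferase activity from engineered P. falciparum reports growth; inhibitors lower the luminescent signal. Cultures contained 2% hematocrit erythrocytes at 0.1% final parasitemia.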
CHX counter: Cycloheximide Counterscreen for Small Molecule Inhibitors of Shiga Toxin. cell reporter, cycloheximide protein synthesis inhibition counterscreen. max response, %. 300,000 compounds, 12% hits; in the data active means max response mostly above about 13%, no sharp cut-off; inactive means mostly below about 14%; further: read at 38.3 µM for the half of the compounds with a filed dose; 0% is about no effect
* hit, by the source's call; ? = inconclusive; · = no result given; + = active, no number; [ ] = dose if it differs, or a comment. Unless noted, the call rests on the fitted dose curve.

SMILES	SARS PLP yeast	Pf growth 96h	Shiga toxin inh	NS1 inh	Pf growth 48h	CHX counter
COc1cccc(C2/C(=C(\O)c3ccc4c(c3)OCCO4)C(=O)C(=O)N2CCCN2CCOCC2)c1OC (stereo unspecified)	-5%	-16%	-4	3%	-2%	-2
Cc1c(NC(=O)c2ccc(S(=O)(=O)N3CCOCC3)cc2)c(=O)n(-c2ccccc2)n1C	1%	-12%	-22	-1%	-3%	1
O=C(CSC1=NCCS1)Nc1nc2c(s1)CCCC2	5%	?	99*	?	31%	39*
Cc1cc(=O)[nH]c(N/N=C/c2ccc(OC(=O)c3ccco3)cc2)n1	-34%	67%	-3	19%	43%	-2
c1ccc2[nH]c(CCCc3nc4ccccc4[nH]3)nc2c1	-8%	13µM*	-5	9%	?	-2
COC(=O)c1ccc(COc2ccccc2[N+](=O)[O-])o1	-9%	48%	73*	-13%	29%	45*
COc1cccc(NC(=S)N/N=C2\CC3CCC2(C)C3(C)C)c1 (stereo unspecified)	1%	?	78*	·	10µM*	41*
CCOC(=O)C(=O)Nc1ccccc1C(=O)NCc1ccccc1	0%	?	85*	-3%	11%	33*
Cc1nn(Cc2ccccc2)c(C)c1/C=N/NC(=O)c1ccccc1O	-2%	?	99*	-11%	?	42*
COc1ccc(N(CC(=O)Nc2cccnc2)S(=O)(=O)c2ccc(C)cc2)cc1Cl	1%	23%	4	-15%	?	-1
CCc1ccc(CN2CCN(c3ncccn3)CC2)cc1	1%	?	·	-4%	?	26*
Nc1nonc1-n1nnc(C(=O)N/N=C/c2c(F)cccc2Cl)c1-c1ccc2c(c1)OCO2	1%	6.6µM*	-1	14%	13µM*	0
O=C(CSc1ccc2nnc(-c3ccccn3)n2n1)Nc1cccc(F)c1	-9%	13µM*	9	12%	?	8
CCc1ccc(NC(=O)CSc2nnc(CNC(=O)c3ccco3)o2)cc1	?	?	-3	-1%	3%	-2
Cc1cc(OCC(=O)N2CCOCC2)ccc1NC(=O)c1ccccc1C	-1%	18%	19	16%	41%	21*
CSc1nc2ccc(NC(=O)c3ccco3)cc2s1	-70%	?	57*	-4%	?	35*
O=C(CCN1C(=O)/C(=C\c2ccccc2)SC1=S)NNC(=O)c1ccccc1O	-1%	?	-6	1%	26%	-4
O=C1CCC(=O)N1c1ccc(CSc2nc3ccccc3[nH]2)cc1	-2%	39%	87*	-13%	60%	27*
CCN(CC)C(=S)Oc1ccc(Cl)cc1Cl	0%	13%	15	3%	24%	-3
Cc1ccc(OCc2ccc(C(=O)N3CCCC3)o2)c([N+](=O)[O-])c1	-7%	15%	24	-52%	0%	18
CC(=O)Cc1nsc(NC(=O)c2ccc(COc3ccccc3)o2)n1	-1%	?	-15	-48%	-3%	4
CC1=NOC(=O)/C1=C/c1ccc(O)c(Cl)c1	-1%	?	-5	-5%	4%[0.00184 µM]	-2
Oc1oc(-c2ccc(Br)cc2)nc1/C=N/c1ccccn1	0%	52%	120*	·	90%	54*
COc1c(OC(C)=O)c(=O)n2c3ccccc3c3ccnc1c32	-2%	25%	·	·	-8%	·
CCC(=O)c1ccccc1OCCCn1cncn1	0%	·	-10	-2%	18%	-2
SMILES	SARS PLP yeast	Pf growth 96h	Shiga toxin inh	NS1 inh	Pf growth 48h	CHX counter
C=CC[C@H]1CC(C)=C[C@H](CC=C)N1	1%	?	3	·	0.93µM*	2
Cc1cccc(NC(=O)CNCC(=O)Nc2cccc(C)c2C)c1C	1%	28%	-7	4%	7%	-1
O=C(CCl)N1CCN(S(=O)(=O)Cc2ccccc2)CC1	3%	13µM*	·	·	?	·
CCc1nc(SCC(=O)c2ccc(C)c(C)c2)n[nH]1	3%	2%	70*	-19%	15%	12
CC(C)c1cc(=O)oc2c3c4c(cc12)CCCN4CCC3	-9%	33%	-20	?	12µM*	-4
CCC(C)(C)n1nnnc1C(c1ccc(C)cc1)N1CCSCC1 (stereo unspecified)	-5%	?	-3	-7%	-24%	4
Cc1cccn2cc(CCNC(=O)c3cccs3)nc12	0%	2%	33	2%	37%	18*
C[C@@]12C(=O)Nc3cc(Cl)ccc3C(=O)N1[C@H]1c3ccccc3OC[C@@H]1[C@@H]2c1ccccc1	1%	9.3µM*	·	·	?	·
C[C@H]1O[C@@H](n2cnc3c(N)ncnc32)C[C@@H]1OP(=O)(O)OP(=O)(O)OP(=O)(O)O	·	·	5	·	·	13
CC(C)CC1COC(=O)N1 (stereo unspecified)	2%	7%	-7	-12%	35%	-2
COC(=O)c1ccc(OC(=O)c2ccc(OC)c(OC)c2)c(OC)c1	0%	15%	-23	-10%	-6%	-8
COc1ccc(CNC(=O)c2noc(C(C)C)c2[N+](=O)[O-])cc1	1%	1.9µM*	-10	11%	-9%	-1
COc1ccc(Cc2nc3ccc(C(=O)NCc4ncc(C)[nH]4)cc3o2)cc1OC	0%	5%	24	3%	-19%	11
CC1(C)Cc2c(c(-c3ccccc3)nc3[nH][nH]c(=O)c23)CO1	1%	·	-10	-1%[9.22 µM]	8%	-2
CC(C)OC(=O)/C(=C/c1ccc2c(c1)c1ccccc1n2C)NC(=O)c1ccccc1	6%	?	53*	21%	?	20*
NC(=O)[C@H]1O[C@@H](O)[C@H](O)[C@@H](O)[C@@H]1O	·	-29%	·	·	-10%	·
Cc1c(C(=O)O)cccc1-c1ccc(/C=N/n2cnnc2)o1	-1%	22%	38	2%	·	28*
O=C(c1ccc(COc2ccccc2Cl)o1)N1CCCC1	-10%	?	24	-135%	-4%	16*
Cc1cc(C)cc(OCC(=O)Nc2cccc(S(=O)(=O)NC3=NCCC3)c2)c1	-6%	?	·	·	?	·
Cc1ccc(/C=N/NC(=S)N2CCOCC2)cc1	-17%	?	83*	-18%	2.3µM*	57*
CCN1CCN(C(=O)c2ccc(N3CC4CC(C3)c3cccc(=O)n3C4)c(NC(=O)c3cc(OC)cc(OC)c3)c2)CC1 (stereo unspecified)	6%	0%	-9	-10%	?	1
CCNC(=S)/N=C(\N)Nc1nc(C)c2cc(C)ccc2n1	-2%	9%	88*	0%	?	43*
O=C(COC(=O)c1cccc(Br)c1)Nc1ccc2[nH]c(=O)[nH]c2c1	-9%	-5%	·	·	0%	·
